Shown are actives, neighbours in structure and some others; about 21% of the full set was active somewhere.
Pf growth 96h: P. falciparum growth inhibition at 96 hours | P. falciparum luciferase reporter growth, 96 h | Potency, µM (titrated, usually from 28.7 µM), for the others: top-dose activity change, negative = inhibition, most hits filed as inhibitors | 6.9% of 320,000 active | AID 504834; further: potency means the concentration at half of the fitted maximal effect; on the % scale 0 is the no-effect control and ±100 the full control effect
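Two-generation exposure (96 h) targets delayed-death phenotype. Reporter parasites carrying integrated firefly luciferase, in red cells at 2% hematocrit and 0.05% parasitemia final, kept at 37 C, 5% CO2; luminescence loss indicates inhibition.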
NS1 inh: influenza NS1 inhibition | Potency, µM (top dose mostly 46.1 µM), for the others: top-dose activity, positive = more growth | 0.4% of 270,000 active; calls by dose curve; further: potency means the concentration at half of the fitted maximal effect; actives are rising curves; nearly all actives have a fitted effect of over 50% in size
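OD600 was taken as the measure of yeast growth restored by compound in an NS1-expressing S. cerevisiae strain. Cells had been washed out of glucose medium and diluted 1:100 into galactose -URA medium, pH 6.0.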
CHX counter: affects cycloheximide protein synthesis inhibition readout, counter-screen; cell reporter, cycloheximide protein synthesis inhibition counterscreen; max response, %; 12% of 300,000 active; in the data active means max response mostly above about 13%, no sharp cut-off; inactive means mostly below about 14%; further: read at 38.3 µM for the half of the compounds with a filed dose; 0% is about no effect
Shiga toxin inh: Shiga toxin inhibition | Vero cells, Shiga toxin protein synthesis inhibition reporter | inhibition, % at 38.7 µM | 9.2% of 290,000 active; in the data active means inhibition mostly above about 28%, no sharp cut-off; inactive means mostly below about 43%; further: 0% is about no effect
Pf growth 48h: inhibits P. falciparum growth in the first generation, 48 h; P. falciparum luciferase growth in erythrocytes, 48 h; 5.9% of 310,000 active; Potency, µM (highest dose often 28.7 µM), without a hit: top-dose activity change, negative = inhibition, actives largely listed as inhibitors; further: potency means the concentration at half of the fitted maximal effect; on the % scale 0 is the no-effect control and ±100 the full control effect
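First compound was added to culture medium, then infected red cells at 0.1% parasitemia and 2% hematocrit (final). After incubation at 37 C under 5% CO2, luciferase detection reagent was dispensed and light output recorded.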
An asterisk follows results filed as active; [ ] = dose if it differs, or a comment. Unless noted, the call rests on the fitted dose curve; in most records, active means well fitted inhibition curve with a large enough effect; inconclusive means small, poorly fitted or top-dose-only effect, or another doubt; inactive means no such curve, though single readings can be large or run the other way.

`COC(=O)C1=C(C)NC2=C(C(=O)CCC2)C1c1cccs1` (centres undefined) gave NS1 inh inconclusive, CHX counter -3.0, Shiga toxin inh -0.9 and Pf growth 48h -4.4%.
Screening CNC(=S)N/N=C/c1c(C)nn(-c2ccccc2)c1Cl returned NS1 inh 7.8%, CHX counter 34.8*, Shiga toxin inh 61.2* and Pf growth 48h 4.0%.
CCOc1ccc2nc(SCC(=O)Nc3cccc(S(=O)(=O)NC4=NCCCCC4)c3)[nH]c2c1 was read as Pf growth 96h inconclusive, CHX counter -1.2, Shiga toxin inh 30.2 and Pf growth 48h 11.7µM*.
Screening Cc1ccccc1/C=C/c1cc[n+](C)cc1 returned Pf growth 96h inconclusive, CHX counter 2.0, Shiga toxin inh 1.7 and Pf growth 48h 5.22µM*.
For O=C(Nc1cccc(NC(=O)c2cncc(Br)c2)c1)c1cncc(Br)c1 the results were Pf growth 96h inconclusive, NS1 inh 17.7%, CHX counter -1.3 and Pf growth 48h 3.7µM*.
Screening CN(CC(=O)Nc1ccccc1Cl)C(=O)c1cccc(S(=O)(=O)N2CCN(Cc3ccccc3)CC2)c1 returned Pf growth 96h -11.7% and Pf growth 48h inconclusive.
Screening Cc1cccc(OCCCn2c(CCNC(=O)C3CCCCC3)nc3ccccc32)c1 returned CHX counter 10.2 and Shiga toxin inh 47.7.
Screening Cc1ccc(C)n1-c1ccc(C(=O)NC2CCN(Cc3ccccc3)CC2)cc1 returned Pf growth 96h 11.7µM*, NS1 inh 1.8%, CHX counter -2.2, Shiga toxin inh 17.2 and Pf growth 48h inconclusive.
Screening Cc1cc(NC(=O)C(C)SCC(=O)N(C)CC(=O)Nc2ccccc2Br)no1 (centres undefined) returned Pf growth 96h 63.0% and Pf growth 48h -1.4%.
CCOc1ccc(NC(=O)CSc2nc3ccccc3nc2N2CCOCC2)cc1 was read as Pf growth 96h 11.7µM*, NS1 inh 9.8%, CHX counter 1.7, Shiga toxin inh 32.6 and Pf growth 48h inconclusive.
For N#C/C(=C(/O)CN1CCN(c2ccccc2F)CC1)c1nc(-c2ccccc2)cs1 the results were Pf growth 96h 59.5%, NS1 inh 7.3%, CHX counter -4.0, Shiga toxin inh -5.7 and Pf growth 48h 28.5%.
Screening CC(=O)c1c(N2CCCC2)[nH]c(-c2ccccc2)nc1=S returned Pf growth 96h inconclusive, NS1 inh inconclusive, CHX counter 1.1 and Shiga toxin inh -6.2.
`COc1ccc(C)cc1Nc1nc(C)nc2sc(C)cc12` gave Pf growth 96h -15.4%, NS1 inh -4.8%, CHX counter -5.8, Shiga toxin inh 2.9 and Pf growth 48h 0.3%[0.00184 µM].
For COc1ccc(OCc2cc(C(=O)N3CCN(CC4CC4)CC3)no2)c(Cl)c1 the results were Pf growth 96h inconclusive, NS1 inh -14.8%, CHX counter 52.4*, Shiga toxin inh 54.9* and Pf growth 48h 14.0%.
`CS(=O)(=O)c1ccc(Cl)c(NC(=O)c2cc(=O)[nH]c3ccc(S(=O)(=O)N4CCOCC4)cc23)c1` gave Pf growth 96h 21.3% and Pf growth 48h 5.1%.

From PubChem BioAssay
